# Source: PubChem BioAssay (several laboratories)
# Most compounds without a hit are left out; they make up all but 22% or so of the library.
# Measles CPE – protection of cells from measles virus; 1.5% of 140,000 active; Measles virus-infected cells, CPE protection, absorbance; protection (pct of control), % at 4 µM; in the data active = protection mostly above about 24%, no sharp cut-off; inactive = mostly below about 26%
# CYP2C19 act – activators of human cytochrome P450 2C19; P33261; recombinant CYP2C19, luciferin-H EGE luminescence; active compounds read high; 0 = fully inhibited enzyme, 1 = untreated enzyme; activation factor at 5 µM; 96,000 tested, under 10 active; AID 1025;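 active = activation factor of at least 2 at 5 µM in the primary screen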;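 also: 0 = wells with 2.5 mM tranylcypromine and 1 = vehicle-only wells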
# CYP2C19 inh – blocks human cytochrome P450 2C19; CYP2C19 Supersomes, luciferin-H EGE luminescence, 30 min; inhibition, % at 5 µM; 21% of 96,000 active; AID 778;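 active = CYP2C19 inhibition above a set limit at 5 µM in the primary screen, cut at about 50% in these data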;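 also: plate controls were negative control wells for no effect and 2.5 mM tranylcypromine positive control for full effect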
# CYP2C9 inhib – blocks human cytochrome P450 2C9. P11712. CYP2C9 Supersomes, luciferin-H conversion, luminescence. inhibition, % at 5 µM. 20% of 96,000 active. AID 777;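 active = blocking of liver enzyme CYP2C9 beyond about 50% at 5 µM, limit read from the data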
# Target sequence (P11712 whole entry, looked up): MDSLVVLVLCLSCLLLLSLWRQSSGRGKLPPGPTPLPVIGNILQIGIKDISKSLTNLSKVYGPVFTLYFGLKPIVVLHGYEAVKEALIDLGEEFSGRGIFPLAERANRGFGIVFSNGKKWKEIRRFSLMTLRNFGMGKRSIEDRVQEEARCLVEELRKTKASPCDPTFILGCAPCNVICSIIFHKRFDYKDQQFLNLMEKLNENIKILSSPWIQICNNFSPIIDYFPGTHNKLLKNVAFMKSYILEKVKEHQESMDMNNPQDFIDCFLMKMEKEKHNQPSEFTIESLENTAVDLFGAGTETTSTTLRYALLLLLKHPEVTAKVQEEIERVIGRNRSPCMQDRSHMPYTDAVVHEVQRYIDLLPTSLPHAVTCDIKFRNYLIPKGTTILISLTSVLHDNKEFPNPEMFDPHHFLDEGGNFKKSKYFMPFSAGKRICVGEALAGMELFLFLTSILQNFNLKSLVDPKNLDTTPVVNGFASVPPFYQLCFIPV
# CYP2C9 activ – activators of human CYP2C9; P11712; recombinant CYP2C9, luciferin-H conversion, luminescence; active compounds read high; factor 1 = untreated enzyme, 0 = blocked; activation factor at 5 µM; 1.4% of 96,000 active;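 active = activation factor of 2 or more for CYP2C9 at a 5 µM dose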;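 also: 0 = sulfaphenazole-blocked wells and 1 = vehicle-only wells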
# * = called active by the depositor; nt = no result given.
SMILES,Measles CPE,CYP2C19 act,CYP2C19 inh,CYP2C9 inhib,CYP2C9 activ
Cc1csc(NC(=O)CSc2nnc(-c3ccncc3)o2)n1,4,0.5,55*,29,0.7
Cc1ccc(NC(=S)NCCc2ccc(F)cc2)c(C)c1,9,nt,nt,nt,nt
CCCCNC(=O)CSc1nc2ccsc2c(=O)n1C1CCN(C(=O)OCC)CC1,7,0.6,36,56*,0.4
O=C(CSc1nnc(-c2cccs2)n1-c1ccccc1)N1CCCC1,15,0.9,11,18,0.8
Cc1cc(-c2ccccc2)nc(SCC(=O)c2cccc([N+](=O)[O-])c2)n1,3,0.6,44,68*,0.3
Cc1occc1C(=O)NCc1cccc(CNC(=O)c2ccoc2C)c1,23,0.9,10,10,0.9
Cc1ccc(NC(=O)Cc2sc(C)nc2-c2ccc(C)cc2)cc1,10,nt,nt,nt,nt
CCc1nc(SCc2cccnc2)c(C#N)cc1C,3,0.4,57*,32,0.7
COc1ccc2nc(SCC(=O)NCc3ccc4c(c3)OCO4)[nH]c2c1,4,nt,nt,nt,nt
Cc1sc2ncn(CC(=O)OC(C)C)c(=O)c2c1C,0,0.3,67*,41,0.6
O=C(OCCN1C(=O)c2ccccc2C1=O)c1cc2ccccc2o1,7,0.7,32,20,0.8
O=C(COc1ccc(F)cc1)N1c2ccccc2CCc2ccccc21,5,nt,nt,nt,nt
COc1ccccc1C(=O)N1CCCC1(C#N)c1ccccc1 (centres undefined),29,0.9,14,90*,0.1
NNC1=N[C@H]2CS(=O)(=O)C[C@H]2S1,5,nt,nt,nt,nt
CNC(=O)COC(=O)/C=C/c1c(C)nn(-c2ccccc2)c1C,6,nt,nt,nt,nt
CC1(C)CC(=O)C2=C(C1)N(CC1CCCO1)C(=O)C2(NC(=O)c1cccnc1)C(F)(F)F (centres undefined),13,1,-3,12,0.9
Fc1ccc2c(c1)C1C=CCC1C(c1cc3c(cc1Br)OCO3)N2 (centres undefined),5,0.7,30,69*,0.3
CCCc1[nH]nc2c1C(C1CCCCC1)C(C#N)=C(N)O2 (centres undefined),21,0.6,40,22,0.8
CS(=O)(=O)N1N=C(c2ccc(Cl)cc2)CC1c1cccs1 (centres undefined),12,0.1,94*,56*,0.4
CNc1nc(C)c(C(=O)c2ccc(Cl)cc2)s1,14,0.3,66*,61*,0.4
Cc1ccc(C2(C)NC(=O)N(CC(=O)Nc3ccc4c(c3)OCO4)C2=O)cc1 (centres undefined),7,0.6,36,82*,0.2
COc1ccc(N(CC(=O)Nc2c(C)n(C)n(-c3ccccc3)c2=O)S(=O)(=O)c2ccccc2)cc1OC,4,nt,nt,nt,nt
COc1ccc(S(=O)(=O)NCC(c2cccnc2)N2CCN(c3ccc(F)cc3)CC2)cc1C (centres undefined),22,nt,nt,nt,nt
COc1ccc(C(C)(C)C)cc1NC(=O)COC(=O)c1ncc(Cl)c(Cl)c1Cl,17,nt,nt,nt,nt
COc1ccccc1NC(=O)CSc1ncn(-c2ccccc2)n1,20,0.2,76*,19,0.8
SMILES,Measles CPE,CYP2C19 act,CYP2C19 inh,CYP2C9 inhib,CYP2C9 activ
COC(=O)c1cccc(NC(=O)NC2CCCN2S(=O)(=O)c2ccc(Cl)cc2)c1 (centres undefined),7,0.8,24,54*,0.5
Cc1nc(N2CCOCC2)nc(N2CCCC2)c1[N+](=O)[O-],3,nt,nt,nt,nt
Cc1nc(SCc2c(F)cccc2Cl)n[nH]1,6,1,4,-22,1.2
CCOC(=O)c1c(C)[nH]c(C)c1C(=O)CSc1nc(N)cc(=O)[nH]1,34,0.8,24,50,0.5
COc1ccc(C(O)c2nccn2Cc2ccccc2)cc1 (centres undefined),3,0.4,56*,7,0.9
Cn1c(N)c(C(=O)CSc2ccc3c(c2)OCCO3)c(=O)n(C)c1=O,5,0.6,42,17,0.8
CCOC(=O)c1ccccc1NC(=O)CSc1ccccc1,9,nt,nt,nt,nt
COc1ccc(C(=O)Cn2nnc(-c3ccccc3NC(=O)C3CCCCC3)n2)cc1,32*,0.8,19,85*,0.1
COc1ccc(-c2ocnc2C(=O)Nc2ccccc2N2CCCCC2)cc1,15,0.7,33,57*,0.4
C=C1c2cc(C)ccc2NC(=O)N1c1ccc(C)cc1,6,0.4,56*,4,1
CCn1c(CSc2nc3ccccc3n2C)nc2ccccc21,17,0.1,86*,38,0.6
COc1cccc(Nc2nc(-c3ccc(O)cc3)cs2)c1,9,0.5,49,82*,0.2
Cc1cc(NC(=O)c2noc3c2CCCC3)no1,1,1.1,-10,-12,1.1
Nc1ccc(C23CC4CC(CC(CO)(C4)C2)C3)cc1,10,0.3,71*,20,0.8
O=C(O)CN1C(=O)C2(OCCCO2)c2ccccc21,5,1.1,-5,1,1
CCCCCCn1c(CN2CCCCC2CC)nc2c1c(=O)n(C)c(=O)n2C (centres undefined),11,0.9,6,18,0.8
CCS(=O)(=O)N1CCCC(c2nc(-c3cccc(OC)c3)no2)C1 (centres undefined),28,0.7,28,17,0.8
CCC(c1nnnn1Cc1ccco1)N1CCN(C(=O)c2ccco2)CC1 (centres undefined),34,1.1,-8,9,0.9
Cc1nnc(C)n1/N=C/c1ccc(O)cc1,2,1,-2,10,0.9
Cc1nc(C)c(C(=O)C2=C(O)C(=O)N(CCCn3ccnc3)C2c2ccc(Cl)cc2)s1 (centres undefined),6,0.8,24,59*,0.4
COc1cc(/C=C2/N=C(C3CCCCC3)OC2=O)cc(OC)c1OC,0,1,5,62*,0.4
COc1ccc2nc(SCC(=O)/C(C#N)=C(\C)N)[nH]c2c1,10,0.7,33,15,0.8
O=C(Nc1ccccc1)c1ccc(NCc2ccco2)c(S(=O)(=O)N2CCOCC2)c1,25,0.1,87*,90*,0.1
CCC(=C(c1ccc(OC)cc1)c1ccc(OC)cc1)c1cn(CC(O)CN2CCN(C)CC2)c2ccccc12 (centres undefined),19,0.9,7,70*,0.3
Cc1cccc(OCC(=O)N2CCN(C(=O)CCC3CCCC3)CC2)c1,6,0.4,62*,51*,0.5
CCCC1(C(=O)O)NC(c2ccc(OC)cc2O)C2C(=O)N(c3ccc(OC)cc3)C(=O)C21 (centres undefined),8,1,1,-4,1
CCOc1ccccc1C(=O)Nc1cc(C(=O)NCCc2ccccc2)ccc1Cl,1,1.1,-7,-7,1.1
Cc1cccc(C(=O)Nc2ccccc2C(=O)OCc2c(C)noc2C)c1,90*,0.5,46,86*,0.1
Cc1ccc2c(c1)nnn2C1CCN(S(=O)(=O)c2ccc(C(=O)NC3CCCC3)cc2)CC1,7,0.8,21,50*,0.5
CCc1ccc(NC(=O)c2ccc(OC)c([N+](=O)[O-])c2)cc1,7,nt,nt,nt,nt
